Screening data deposited in PubChem BioAssay by National Center for Advancing Translational Sciences (NCATS).
Sfp inh – Sfp phosphopantetheinyl transferase inhibition; Q9F4F7; Biochemical Sfp PPTase activity, qHTS; Potency, µM, inactives show largest response in the series, negative = inhibition, usual class: inhibitors; actives 3.5% (n = 310,000);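 further: the enzyme is Sfp with the accession as filed and its product quenches rhodamine fluorescence; potency means the concentration at half of the fitted maximal effect; 0% = enzyme reaction without inhibitor and -100% = no enzyme wells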
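Compounds were incubated with enzyme (final 15 nM) for 15 min at room temperature before substrate addition started the reaction. Fluorescence at 525 nm excitation, 598 nm emission was recorded immediately and after 30 minutes.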
FBPA coupling cs – coupling enzyme interference in Giardia aldolase counter-screen | coupling enzyme system counterscreen, AmpLite Red fluorescence | activity change, negative = inhibition, % at 58.2 µM, hits read low | actives 0.67% (n = 290,000) | AID 2472; in the data active means activity change below about -30%
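Compounds tested against the coupling enzymes alone at 57.5 uM final; readout was AmpLite Red fluorescence (525/598 nm) after 20 min at RT.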
Giardia killer – Giardia lamblia killing | activity change, % at 7.66 µM, hits read low | AID 540267 | Giardia lamblia trophozoite viability | actives 0.15% (n = 340,000); in the data active means activity change below about -80%; inconclusive means between about -30% and that limit;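 further: parasites exposed to compound for two days anaerobically before the ATP read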
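Luminescence from cellular ATP indicates surviving trophozoites (100 cells/well) following 48 hrs anaerobic compound treatment at 37 deg C; signal develops 15-30 min at room temperature.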
ELG1 DNA repair – blocks ELG1-dependent DNA repair in HEK293T cells. AID 504467. HEK293T ELG1-luciferase reporter, luminescence, 16 h; DNA damage induced by 5-fluorouridine. actives 2.3% (n = 330,000). Potency, µM (titrated, usually from 46.1 µM), without a hit: top-dose activity change, negative = inhibition, actives largely listed as inhibitors; further: potency means the concentration at half of the fitted maximal effect; nearly all actives have a fitted effect of over 55% in size
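Quantitative HTS, concentration-response format. 2,000 cells/well co-treated with 5-fluorouridine and compound, 16 hr in 5% CO2 at 37 °C; ONE-Glo luminescence read after 30 min.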
* = called active by the depositor; ? = inconclusive; . = no result shown; ! = not active in a repeat. In the library only some 5.5% were active in any assay of this set; here they are far more common. Unless noted, the call rests on the fitted dose curve; in most records, active means well fitted curve in the direction sought with a large enough effect; inconclusive means small, poorly fitted or top-dose-only effect, or another doubt; inactive means no such curve, though single readings can be large; an effect the other way counts as inactive or inconclusive. Unless noted, on the % scale 0 is the no-effect control and ±100 the full control effect.

SMILES	Sfp inh	FBPA coupling cs	Giardia killer	ELG1 DNA repair
Nc1c(C(=O)NCCCc2ccccc2)c2nc3ccccc3nc2n1Cc1cccs1	-12%	-51*	-2	15µM*
CCCCC/C=C\C/C=C\C/C=C\C/C=C\CCCC(=O)O	63µM*!	-3	.	8%
Cc1cc(C)cc(OCCOc2cccc(C=C3C(=O)NC(=O)NC3=O)c2)c1	50µM*	0	-22	-7%
COC(=O)[C@@]1(Cc2ccccc2)[C@H]2c3cc(C(=O)N(C)C)n(C)c3C[C@H]2CN1C(=O)c1ccccc1	12%	2	.	.
C[C@@H]1O[C@@H](O[C@H]2CC[C@@H](O[C@H]3[C@H](O)C[C@H](c4ccc5c(c4O)C(=O)C4=C(C5=O)[C@@]5(O)C(=O)C[C@](C)(O[C@H]6CC[C@H](O[C@H]7C=CC(=O)[C@H](C)O7)[C@H](C)O6)C[C@@]5(O)C=C4)O[C@@H]3C)O[C@H]2C)C=CC1=O	5µM*	-74*	.	.
CCN(CC)C(=O)c1c(C)[nH]c(=S)c(C#N)c1-c1ccco1	1µM*	-30	-9	-19%
CC(C)OC(=O)C(O)(c1ccc(Cl)cc1)c1ccc(Cl)cc1	-2%	0	.	.
COc1cc2c(cc1O)[C@H]1Cc3ccc(OC)c(O)c3CN1CC2	9%	-38*	.	.
COc1cc(/C=C/[N+](=O)[O-])ccc1O	?	-5	3	23µM*
Cc1c(C=C2C(=O)N(C)C(=O)N(C)C2=O)c(=O)n(-c2ccccc2)n1C	22%	0	-3	1%
CCN1/C(=C\C=C\C2=[N+](CC)c3ccccc3C2(C)C)C(C)(C)c2ccccc21	?	4	-8	2.3µM*
Oc1cc2c(cc1O)[C@H]1c3ccccc3CN[C@H]1CC2	40µM*	-7	.	.
CC1N(C)c2cc(NC(=O)c3ccco3)c(P(=O)(Nc3ccc([N+](=O)[O-])cc3)N3CCOCC3)cc2C1(C)C (stereo unspecified)	13%	-5	-29	18µM*
CN1C(=O)/C(=C/c2cccn2-c2ccc3ccccc3c2)C(=O)NC1=S	56µM*	-10	-3	?
O=c1cccc2n1CC1CC2CN2CCCCC12 (stereo unspecified)	17%	-1	.	.
COc1cccc(N2C(=O)/C(=C/c3ccc(C)o3)C(=O)NC2=S)c1	25µM*	1	-12	4%
CN(C)c1ccc(/C=C2\C(=O)NC(=O)N(CCc3ccc(F)cc3)C2=O)cc1	-18%	6	-15	12%
c1ccc([C@H]2CNCc3ccccc32)cc1	-7%	2	.	.
CCC1(CC)CCNC1=O	-3%	2	.	.
CN1C(=O)C(=Cc2ccccc2OCc2ccccc2Cl)C(=O)N(C)C1=O	50µM*	3	-12	15%
CNc1ccc2oc(C[C@H]3O[C@]4(CC[C@H]3C)O[C@H]([C@H](C)C(=O)c3ccc[nH]3)[C@H](C)C[C@H]4C)nc2c1C(=O)O	-10%	-10	.	.
CCOC(=O)Cn1cc(C(=O)c2ccccc2F)c2ccccc21	6%	0	-11	23%
CCC1(C)CC(C(N)=S)CCO1 (stereo unspecified)	4.5µM*	-1	-7	-2%
Cc1ccc(/C=C2/C(=O)NC(=O)N(CCc3ccc(F)cc3)C2=O)o1	56µM*	5	-13	-2%
c1ccc2c(c1)OC[C@@H](C1=NCCN1)O2	2%	-2	.	.
Cc1ccc(NC(=O)CN2C(=O)CN=C(c3ccccc3)c3cc(Cl)ccc32)cc1	-1%	-1	17	7.3µM*
CC(C)c1c(CN(C)[C@@H](C)Cc2ccccc2)n(C)n(-c2ccccc2)c1=O	-4%	1	.	.
Nc1ncnc2c1ncn2[C@@H]1O[C@H](COP(=O)(O)OP(=O)(O)OP(=O)(O)O)[C@H]2OC3(O[C@H]21)C([N+](=O)[O-])=CC(=[N+]([O-])[O-])C=C3[N+](=O)[O-] (stereo partly specified)	8.9µM*	11	.	.
COc1cc2c(cc1OC)C1C(=O)c3ccc4c(c3OC1CO2)CC(C(C)C)O4 (stereo unspecified)	.	.	-5	.
